The panel holds about 83,000 compounds, 20% with a hit somewhere; the sample as a whole holds those more often.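 Each cell line was grown in a 96-well plate and treated with one concentration of compound for 48 hours. Values below 10 were considered active.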 A number with no mark means an inactive call. Activity calls are given as the source filed them.
test system: HL-60(TB) leukemia; assay: NCI-60 one-dose screen, 48 h (100 = growth as untreated, 0 = no growth, -100 = all killed); conditions: 10 µM unless noted
Experimental: Growth inhibition of the HL-60(TB) human tumor cell line is measured as a screen for anti-cancer activity. Cells are grown in 96 well plates and exposed to the test compound for 48 hours. Compounds are tested at a single concentration, which is 10^-5 M for most compounds. The reported endpoint is percent growth (GI% or GIPRCNT), where numbers from 0 - 100% represent growth inhibition, and numbers from -100% - 0 represent cell death. For example, a value of 40 represents 60% growth inhibition. A value of 0 means no net growth occurred over the course of the experiment. A value of -40 indicates 40% of cells at the beginning of the experiment died by the end of the experiment. A value of -100 means all cells are dead at the end of the experiment.
NCI-60 Human Tumor Cell Lines Screen was performed using the standard one-dose NCI protocol, which is described in more detail at https://dtp.cancer.gov/discovery_development/nci-60/default.htm.
Compounds with GIPRCNT values below 10 were considered active. Activity score was based on GIPRCNT using the following formula: […]
Score is 0 for GIPRCNT values of 100 or above, 50 for GIPRCNT values of 0, and 100 for GIPRCNT values of -100.

Row | SMILES | growth
1 | O=C1/C(=C/C=C/c2ccco2)SC(=S)N1Cc1ccccc1 | 96.9%
2 | CC1(C)CC[C@]2(C(=O)O)CC[C@]3(C)C(=CC[C@@H]4[C@@]5(C)CC[C@H](NOCCCN)C(C)(C)[C@@H]5CC[C@]43C)[C@@H]2C1 | 20.2%
3 | COc1ccc(-c2nc3cc(Cl)c(Cl)cc3n2CC(=O)N=Nc2c(O)[nH]c3ccc(OC)cc23)cc1 | 86.3%
4 | CN1CCN(Cc2ccc(NC(=O)c3cncc(C#Cc4cnc5ccc(N6CCN(C)CC6)nn45)c3)cc2C(F)(F)F)CC1 | -31.5% (active)
5 | COc1cc(O)c2c(c1)/C=C/C[C@H](O)[C@H](O)C(=O)/C=C\C[C@H](C)OC2=O | -9.6% (active)
6 | O=C(CCCCCCN1CC(=O)N2[C@@H](c3ccccc3)c3[nH]c4ccccc4c3C[C@H]2C1=O)NO | 28.5%
7 | COc1cc(-c2nn(C(C)(C)C)cc2-c2ccnc(NCCCNS(=O)(=O)c3ccc(C)cc3)n2)ccc1Cl | 108%
8 | N#Cc1c(-c2ccc(F)cc2)cc(-c2c[nH]c3ccccc23)nc1-c1c[nH]c2ccccc12 | 98.9%
9 | C=C(C)[C@@H]1CC[C@]2(C(=O)NC3CCCCC3)CC[C@]3(C)[C@H](CC[C@@H]4[C@@]5(C)CC[C@H](N)C(C)(C)[C@@H]5CC[C@]43C)[C@@H]12 | 74.5%
10 | C=C(C=O)[C@@H]1CC[C@]2(C)[C@H](C(=O)C=C3[C@H]4C[C@](C)(C(=O)OC)CC[C@]4(C)CC[C@]32C)[C@@]1(C)CCC#N | -27.3% (active)
11 | C=C(C)[C@@H]1CC[C@]2(C(=O)NCCCN(CCC#N)CCC#N)CC[C@]3(C)[C@H](CC[C@@H]4[C@@]5(C)CCC(=O)C(C)(C)[C@@H]5CC[C@]43C)[C@@H]12 | 96.3%
12 | c1cn2c(ccc3nc(-c4cn[nH]c4)c4c(c32)CCCC4)n1 | 73.8%
13 | COc1cccc(-c2nn(-c3ccccc3)cc2-c2ccnc(N3CCN(C(=O)c4ccccc4)CC3)c2)c1 | 34.8%
14 | Cc1cc(C(NC(=O)CCCCCNc2cccc3c2C(=O)N(C2CCC(=O)NC2=O)C3=O)c2ccc3c(c2)OC(F)(F)O3)c(O)c2ncccc12 (stereo not given) | 19.7%
15 | O=C(CSc1nc2sc3c(c2c(=O)n1-c1ccc(Cl)cc1)CCCC3)NNC(=O)Nc1cccc(C(F)(F)F)c1 | 2.24% (active)
16 | Fc1ccc(-c2cc3nc(C(Cl)Cl)nc(-c4cccs4)n3n2)cc1 | -2% (active)
17 | O=C1/C(=C/c2ccc([N+](=O)[O-])cc2)SC(=Nc2ccccc2)N1Nc1ccccc1 | 25.8%
18 | O=c1oc2ccc(-c3ccc(F)cc3F)cc2c(=O)n1-c1ccc(F)c(F)c1 | -18.9% (active)
19 | CC(C)c1nn(-c2ccccc2)c(N2CCCCC2)c1/C=N/NC(N)=S | 98.4%
20 | Fc1ccc(-c2cc3nc(C(Cl)Cl)nc(-c4ccc(Cl)cc4)n3n2)cc1 | -4.23% (active)

Row | SMILES | growth
21 | C#CCOc1cccc(/C(N)=N/C(N)=N/c2nc3ccccc3s2)c1 | 88.8%
22 | Cn1ccnc1C(=O)/C=C/c1ccc(NC(=O)Nc2ccccc2)cc1 | -16.5% (active)
23 | O=C(CCCCCCNC(=O)C(O)(O)C(F)(F)F)Nc1ccc(Br)cc1 | 10.4%
24 | CC1=C(C)C(=O)C(Nc2cccc(C(F)(F)F)c2)=C(Br)C1=O | 54.7%
25 | CS(=O)(=O)c1nccc(-c2c(-c3ccc(F)c(OCc4ccccc4)c3)nc3sccn23)n1 | 5.59% (active)
26 | O=C(CSc1nc2ccccc2c(=O)n1CCc1ccccc1)Nc1ccc(S(=O)(=O)Nc2ccc(Cl)nn2)cc1 | 132%
27 | COc1ccc(COc2ccc(/C=C3\C(=O)Nc4ccccc43)cc2OC)cc1 | 115%
28 | CN1CCC[C@]2(C)[C@H]3CC[C@@H]4[C@@H]5[C@H]6OC[C@@]5(CCC6(C)C)CC[C@@]4(C)[C@]3(C)CC[C@H]2C1(C)C | 30.6%
29 | CN1CCN(Cc2ccc(NC(=O)c3cncc(C#Cc4cnc5ccc(N6CCOCC6)nn45)c3)cc2C(F)(F)F)CC1 | -40.8% (active)
30 | Fc1ccc(-c2cc3nc(C(Cl)Cl)nc(-c4ccccc4)n3n2)cc1 | -17.3% (active)
31 | CCCCCCCCCC[C@@H](C)[C@@H]1CC(=O)N[C@H]([C@@H](C)O)C(=O)N[C@@H](C)C(=O)N[C@H](C)C(=O)N[C@@H](CCC(N)=O)C(=O)N[C@H](Cc2ccc(O)cc2)C(=O)N[C@@H](C(C)CC)C(=O)O1 (stereo not given in full) | 65%
32 | CSc1ccc(C(=NNS(=O)(=O)c2ccc(C)cc2)c2ccc(Cl)cc2)cc1 | 97.1%
33 | Cc1ccc(S(=O)(=O)NCCCNc2nc(Nc3ccc(N4CCN(C)CC4)cc3)nc3ccsc23)cc1 | -50.9% (active)
34 | CC(=O)Nc1ccc(C)c(Nc2cc(-c3ccc(-n4cccn4)cc3)[nH]n2)c1 | 12.8%
35 | O=C(NNc1nc2cc(F)ccc2n2cccc12)c1ccncn1 | -4.33% (active)
36 | O=c1[nH]c2ccccc2cc1CSc1ccccc1Nc1nccc(-c2ccc(Cl)cc2)n1 | 102%
37 | Nc1ncc(-c2ccc3ncnc(NCc4ccccc4)c3c2)cn1 | 44.1%
38 | N/C(=N\c1nc2c(Br)cccc2s1)C(Br)Br | 7% (active)
39 | CC[C@]12C=CCN3CC[C@]4(C(=C(C(=O)OC)C1)Nc1cc5c(cc14)[C@@H]1[C@H](O5)[C@@H](O)[C@@]4(CC)CC(C(=O)OC)=C5Nc6cc(OC)ccc6[C@@]56CCN1[C@@H]46)[C@@H]32 | 5.09% (active)
40 | CCCNNC(=O)c1ccc(-c2ccc(NC(=O)CCCCCCC(=O)N[C@H](C(=O)N3C[C@H](O)C[C@H]3C(=O)N[C@@H](C)c3ccc(-c4scnc4C)cc3)C(C)(C)C)cc2)cc1 | 18.1%

Source: PubChem BioAssay (NCI)
